For 7 molecules, growth results are on record in PubChem BioAssay (NCI).

Test systems include HT29 colon; SNB-75 CNS; SNB-19 CNS; U251 CNS; SK-MEL-5 melanoma; UACC-62 melanoma; LOX IMVI melanoma; SK-MEL-28 melanoma; SK-MEL-2 melanoma.
Assay in all cases: NCI-60 one-dose screen, 48 h (100 = growth as untreated, 0 = no growth, -100 = all killed)
Common to all, as to conditions: 10 µM unless noted

About 83,000 compounds went through this panel and 20% of them were active in at least one assay; those are over-represented in the sample as a whole.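 Results are percent growth after 48 hours of single-concentration exposure. 100 means growth as in untreated cells, lower positive values show inhibition; negative values down to -100 show cell death.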 Unmarked numbers belong to inactive results. Active and inactive are the calls of the source. Rule for the calls: active = growth percent below 10; inactive = the rest.

Turning to `COc1ccc(/C=C/C(=O)Nc2cccnc2Nc2ccc(F)cc2)cc1`, the growth was 109% with HT29 colon; 97.3% in the test with SNB-75 CNS; 87.9% in the test on SNB-19 CNS; 93.4% in the test with U251 CNS; 87.2% in the test with SK-MEL-5 melanoma; 86.6% in the test with UACC-62 melanoma. Also, the growth is 98.9% with LOX IMVI melanoma, 98.6% in the test on SK-MEL-28 melanoma and 120% in the test with SK-MEL-2 melanoma.
Consider `CC/C=C\C=C/C(=O)N/C=C/CC1Cc2cccc(O)c2C(=O)O1` (stereo not drawn), for which the growth in the test on HT29 colon was 44.1%; with SNB-75 CNS it was 18.7%; in the test on SNB-19 CNS, 56%; with U251 CNS it was 57.7%; with SK-MEL-5 melanoma it was 13%; in the test on UACC-62 melanoma it was 61.4%. In addition, the values for the growth in the test on LOX IMVI melanoma, in the test on SK-MEL-28 melanoma and in the test on SK-MEL-2 melanoma were 75%, 76.9% and 95.8%, respectively.
As to `CCN(CC)CCCCNc1c2ccccc2[n+](C)c2c1[nH]c1ccccc12`, the growth with HT29 colon was 0.443% (active); in the test with SNB-75 CNS, -49.8% (active); in the test with SNB-19 CNS it was -22.7% (active); with U251 CNS, 0.218% (active); in the test on SK-MEL-5 melanoma, -69.9% (active); with UACC-62 melanoma, -69.6% (active). Also, the growth was -5.07% (active) with LOX IMVI melanoma, -90.4% (active) in the test on SK-MEL-28 melanoma and -90.7% (active) in the test with SK-MEL-2 melanoma.
On to `O=c1cc(-c2cccnc2)oc2c1ccc1ccccc12`, for which the growth in the test with HT29 colon is 59%; with SNB-75 CNS, 54.4%; with SNB-19 CNS it was 64.7%; in the test with U251 CNS it was 48.8%; with SK-MEL-5 melanoma, 63.3%; with UACC-62 melanoma it was 70.3%. For the same molecule, the values for the growth in the test on LOX IMVI melanoma, with SK-MEL-28 melanoma and with SK-MEL-2 melanoma were 75.5%, 69.3% and 110%, respectively.
In the case of `COc1cc(NC(=O)c2cc3ccccc3cc2O)c(OC)cc1Cl`, the growth is 64.8% with HT29 colon; 40.9% in the test on SNB-75 CNS; 16% in the test with SNB-19 CNS; 13.1% in the test on U251 CNS; -41.9% (active) in the test on SK-MEL-5 melanoma; 24% with UACC-62 melanoma. The growth in the test with LOX IMVI melanoma was 3.45% (active); in the test on SK-MEL-28 melanoma it was 43.6%; in the test on SK-MEL-2 melanoma, -17.2% (active).
`COc1ccc(OC)c(NC(=O)c2cc3oc4ccccc4c3cc2O)c1`: the growth in the test on HT29 colon was 100%; with SNB-75 CNS, 84%; in the test on SNB-19 CNS it was 92.7%; in the test with U251 CNS, 120%; in the test with SK-MEL-5 melanoma it was 91.1%; in the test on UACC-62 melanoma, 79.7%. Also, the growth in the test with LOX IMVI melanoma is 109%; in the test on SK-MEL-28 melanoma, 101%; in the test on SK-MEL-2 melanoma, 96.1%.
Consider `NC(=O)N/N=C/c1ccc(Br)o1`, for which the growth in the test with HT29 colon is 102%; with SNB-75 CNS it was 105%; with SNB-19 CNS, 111%; in the test with U251 CNS, 106%; with SK-MEL-5 melanoma it was 101%; with UACC-62 melanoma, 104%. Further, the figures for the growth in the test on LOX IMVI melanoma, in the test with SK-MEL-28 melanoma and in the test with SK-MEL-2 melanoma were 94.2%, 105% and 99.6%, respectively.
